Results published in the supplement of paper PMC3545927.
The other results are listed elsewhere or left out. No count for the full screen is at hand.

Target: furin, P09958
Test: furin cleavage Z-score vs untreated control; higher = more cleavage, active = 3.5 or more, inactive = 1 or less, 8 variable residues between constant flanks
Procedure, shortened: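 Purified furin cleaved 8-mer peptides that were fused to a cDNA oligonucleotide and held on magnetic beads by their N-terminus. Each 0.01 ml reaction used a 1:10 enzyme:substrate ratio in 50 mM HEPES pH 7.5 with CaCl2 and NaCl and ran 7.5, 15 or 30 min. Released DNA was adapter-tagged by PCR and sequenced, and read counts gave abundance. The cleavage Z-score came from log counts against furin-free reactions, lowess-adjusted and scaled by median absolute deviation.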

Sequence of furin, P09958 (P09958 whole entry): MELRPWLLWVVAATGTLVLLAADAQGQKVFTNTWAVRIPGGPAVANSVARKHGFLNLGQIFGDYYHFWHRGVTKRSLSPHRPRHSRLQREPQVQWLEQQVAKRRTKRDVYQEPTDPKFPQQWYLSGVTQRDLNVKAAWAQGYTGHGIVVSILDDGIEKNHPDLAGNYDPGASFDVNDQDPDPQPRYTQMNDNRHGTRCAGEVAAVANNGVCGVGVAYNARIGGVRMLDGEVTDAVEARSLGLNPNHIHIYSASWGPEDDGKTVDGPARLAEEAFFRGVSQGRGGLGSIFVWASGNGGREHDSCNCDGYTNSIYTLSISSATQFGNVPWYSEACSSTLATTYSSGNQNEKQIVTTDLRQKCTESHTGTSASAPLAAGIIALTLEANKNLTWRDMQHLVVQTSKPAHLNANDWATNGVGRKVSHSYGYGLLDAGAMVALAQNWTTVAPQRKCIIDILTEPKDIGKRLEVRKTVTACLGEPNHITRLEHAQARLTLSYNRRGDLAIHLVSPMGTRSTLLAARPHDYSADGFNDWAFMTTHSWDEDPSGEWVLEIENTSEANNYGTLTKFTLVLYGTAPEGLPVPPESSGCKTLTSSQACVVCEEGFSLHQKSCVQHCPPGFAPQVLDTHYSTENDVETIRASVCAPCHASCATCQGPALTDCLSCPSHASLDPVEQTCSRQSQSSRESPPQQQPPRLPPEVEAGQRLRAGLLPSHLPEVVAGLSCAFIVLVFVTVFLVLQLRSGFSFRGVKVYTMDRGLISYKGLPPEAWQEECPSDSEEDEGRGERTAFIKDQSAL

Row | Sequence | furin cleavage Z-score (7.5 min) | furin cleavage Z-score (15 min) | furin cleavage Z-score (30 min)
1 | CAEVVTHTWVAGNASASA [HC149] | -0.408 (inactive) | -0.439 (inactive) | 0.597 (inactive)
2 | CALAYGLRSKAGNASASA [TR9] | -0.353 (inactive) | 0.335 (inactive) | -1.59 (inactive)
3 | CASTYCSAHLAGNASASA [HC2509] | -0.262 (inactive) | -0.642 (inactive) | 2.3
4 | CAEVHCHRPSAGNASASA [HC2355] | 1.25 | 0.809 (inactive) | 1.14
5 | CARTKRDVYQAGNASASA [FS-2825] | 9.66 (active) | 11.4 (active) | 9.76 (active)
6 | CARTKRYVVFAGNASASA [FS-2095] | 4.82 (active) | 4.06 (active) | 6.56 (active)
7 | CAVAVEPVVFAGNASASA [HC645] | 1.23 | -0.0223 (inactive) | -0.472 (inactive)
8 | CARKGRYKAFAGNASASA [FS-2960] | -0.402 (inactive) | -0.376 (inactive) | -0.0128 (inactive)
9 | CAEISVPAEIAGNASASA [HC1294] | -0.695 (inactive) | -1.61 (inactive) | -1.39 (inactive)
10 | CASTFCSAHLAGNASASA [HC2507] | -0.833 (inactive) | -0.376 (inactive) | -0.904 (inactive)
11 | CAQLEVVTSTAGNASASA [HC2282] | 0.398 (inactive) | 1.61 | 0.854 (inactive)
12 | CAYLYGVGSSAGNASASA [HC511] | 0.568 (inactive) | -0.0293 (inactive) | 0.0874 (inactive)
13 | CAARKMIGGHAGNASASA [HC623] | 0.0211 (inactive) | 1.66 | 1.13
14 | CAARQRTRRHAGNASASA [FS-1112] | 11.1 (active) | 12.6 (active) | 10 (active)
15 | CASRRRARRHAGNASASA [FS-1416] | 7.59 (active) | 6.18 (active) | 7.01 (active)
16 | CASRIRIERVAGNASASA [FS-1087] | 0.306 (inactive) | 3.11 | 2.24
17 | CASRRRMKRVAGNASASA [FS-1167] | 11 (active) | 12 (active) | 9.11 (active)
18 | CASRRRTRRPAGNASASA [FS-873] | 0.729 (inactive) | 0.54 (inactive) | 0.884 (inactive)
19 | CAPPLRAWRHAGNASASA [HC1618] | -0.103 (inactive) | 0.906 (inactive) | -0.71 (inactive)
20 | CASRRRFYRPAGNASASA [FS-506] | -1.15 (inactive) | 0.235 (inactive) | -2.19 (inactive)
21 | CAAPPRARRHAGNASASA [FS-975] | 8.59 (active) | 9.67 (active) | 6.85 (active)
22 | CAEVLCHRPSAGNASASA [HC2345] | 1.1 | -0.279 (inactive) | 0.507 (inactive)

Row | Sequence | furin cleavage Z-score (7.5 min) | furin cleavage Z-score (15 min) | furin cleavage Z-score (30 min)
23 | CAMEECSQHDAGNASASA [HC1771] | -0.304 (inactive) | 0.175 (inactive) | 0.222 (inactive)
24 | CAAVQTNWQKAGNASASA [HC1035] | 0.252 (inactive) | 0.157 (inactive) | -0.0579 (inactive)
25 | CAMYVGGVEHAGNASASA [HC476] | -0.473 (inactive) | -0.882 (inactive) | -0.205 (inactive)
26 | CATTPFSGSWAGNASASA [HC46] | -0.133 (inactive) | -0.615 (inactive) | -0.727 (inactive)
27 | CATPPRSKRVAGNASASA [FS-1096] | 4.55 (active) | 6.1 (active) | 4.13 (active)
28 | CAVVCCSMYYAGNASASA [HC2069] | -0.54 (inactive) | -0.258 (inactive) | -1.53 (inactive)
29 | CAYVQMVIIKAGNASASA [HC627] | -1.63 (inactive) | -1.94 (inactive) | -0.568 (inactive)
30 | CAQLVRALRSAGNASASA [FS-848] | 7.22 (active) | 7.99 (active) | 7.1 (active)
31 | CAAGTRTIASAGNASASA [HC703] | 0.83 (inactive) | 0.675 (inactive) | 0.11 (inactive)
32 | CAAGRRALRSAGNASASA [FS-1182] | 4.32 (active) | 4.3 (active) | 3.06
33 | CAKQFRALRSAGNASASA [FS-1595] | 4.54 (active) | 5.86 (active) | 4.56 (active)
34 | CAKNGRPLRSAGNASASA [FS-341] | 0.926 (inactive) | 2.59 | 0.891 (inactive)
35 | CAGCPERLASAGNASASA [HC386] | 1.74 | 0.605 (inactive) | -0.259 (inactive)
36 | CAVRARFVRFAGNASASA [FS-1433] | 9.46 (active) | 9.43 (active) | 8.99 (active)
37 | CAVYARVSRFAGNASASA [FS-517] | 0.958 (inactive) | 0.514 (inactive) | 2.26
38 | CALRIRNVRFAGNASASA [FS-1465] | 2.76 | 6.35 (active) | 7.62 (active)
39 | CAVYVRVSRFAGNASASA [FS-518] | 3.44 | 4.83 (active) | 6.25 (active)
40 | CASRLRFDRFAGNASASA [FS-505] | -0.495 (inactive) | 0.902 (inactive) | -0.181 (inactive)
41 | CAREARAVIFAGNASASA [FS-3186] | -0.327 (inactive) | -0.0656 (inactive) | 2.23
42 | CAVRCCSMSYAGNASASA [HC2013] | 0.204 (inactive) | -0.014 (inactive) | 0.753 (inactive)
43 | CAALEVVTSTAGNASASA [HC2263] | 0.411 (inactive) | -0.918 (inactive) | -0.927 (inactive)
